The source of these data is PubChem BioAssay (Tox21).

Records with an inconclusive call do not appear. Active and inactive are the calls of the source. Calls follow the shape of the dose curve; as a rule, active = well fitted activation curve with a large enough effect in the signal ratio in the repeat runs (not every such curve was filed as active); inconclusive = weak or mixed curves; inactive = flat fitted curve, though single readings scatter; the % refers to the signal ratio.
% is scaled to controls: 0 for no effect and ±100 for the full control effect.

The test can be described thus: qHTS assay to identify small molecule agonists of the hypoxia (HIF-1) signaling pathway (AID 1224846). The conditions noted are these: HRE-bla ME-180 cells, beta-lactamase ratio, 17 h; series mostly up to 76.8 µM; activation: at the top concentration. From the text: U.S. Tox21 Program National Center for Advancing Translational Sciences [NCATS] NIH Chemical Genomics Center [NCGC] U.S. Environmental Protection Agency [EPA] National Institutes of Environmental Health Sciences [NIEHS] National Toxicology Program [NTP] U.S. Food and Drug Administration [FDA] Tox21 Assay Overview: Hypoxia-inducible factor-1 (HIF-1) is the major hypoxia-regulated transcription factor that controls cellular responses to low oxygen concentration. HIF-1 is composed of two subunits: hypoxia responsive HIF-1-alpha and constitutively expressed HIF-1-beta, which is also known as aryl hydrocarbon receptor nuclear translocator. During hypoxic conditions, HIF-1-alpha heterodimerizes with HIF-1-beta and translocates into the nucleus where the HIF-1 complex binds to the hypoxia-response element (HRE) and activates expression of target genes such as VEGF (vascular endothelial growth factor). The HIF-1 pathway is essential to normal growth and development, and is involved in the pathophysiology of cancer, inflammation, and ischemia. Using a beta-lactamase reporter-gene under control of the hypoxia response element, a cell-based assay [CellSensor(TM) HRE-bla ME-180 from Life Technologies, Carlsbad, CA] was used to measure hypoxia-induced signaling. Tox21 10K library compounds were measured for their ability to induce the reporter gene activity.
Tox21 Assay Protocol Summary: HRE-bla ME-180 cells were dispensed at 2,000 cells per well in 6 uL of assay medium containing 0.5% dialyzed FBS into black wall/clear-bottom 1536-well plates using a Multidrop Combi (Thermo Scientific, Waltham, MA) dispenser. After the assay plates were incubated at 37C and 5% CO2 for 5 hrs, 23 nL of compounds dissolved in DMSO, positive controls or DMSO only was transferred to each well of the assay plate using a Pintool station (Kalypsys, San Diego, CA). The assay plates were incubated at 37C and 5% CO2 for 17 hrs. One uL of LiveBLAzerTM B/G FRET substrate (CCF4-AM) (Life Technologies) was added to each well using a Flying Reagent Dispenser (Aurora Discovery, San Diego, CA).
In general terms: In qHTS, concentration-response curves come from the screen itself.
In the case of `COc1cc(S(=O)(=O)Nc2ccccc2)c(OC)cc1N`, the “activation” value was -0.981% (inactive).

As for `O=S(=O)(Cl)c1c(Cl)cccc1Cl`, the “activation” value is 0.0204% (inactive).

As to `O=C(O)c1ccc(O)cc1O`, the “activation” value was 0.217% (inactive). Regarding `COc1ccc(C(=O)NCc2ccc(OCCN(C)C)cc2)cc1OC`, the “activation” value is 0.203% [at 35.5 µM] (inactive). Regarding `N[C@@H](Cc1cc(I)c(O)c(I)c1)C(=O)O`, the “activation” value is 0.359% [at 35.5 µM] (inactive). As to `CC(C)(C)C1(CCc2ccc(Cl)cc2)CO1` (stereo not given), the “activation” value was -0.679% (inactive).

For `CC(C)(C(=O)c1cccnc1)c1cccnc1`, the “activation” value is -0.65% [at 35.5 µM] (inactive). With `CCN(Cc1cccc(S(=O)(=O)O)c1)c1ccc(C(=C2C=CC(=[N+](CC)Cc3cccc(S(=O)(=O)O)c3)C=C2)c2ccccc2S(=O)(=O)[O-])cc1`, the “activation” value was -0.282% [at 35.5 µM] (inactive). As to `CCC(C)(C)C(=O)O`, the “activation” value was -0.977% (inactive).

Take `CCCCCCCC/C=C\CCCCCCCC(=O)OCCO`: the “activation” value is 0.163% (inactive).

As to `OCC(CO)n1cnc(-c2ccc(F)cc2)c1-c1ccnc(Oc2ccccc2)n1`, the “activation” value was -1.05% (inactive).

On to `CCCCCCCCCCCSCC(=O)O`, for which the “activation” value is 0.183% (inactive). With `CC[C@H]1OC(=O)[C@H](C)[C@@H](O[C@H]2C[C@@](C)(OC)[C@@H](O)[C@H](C)O2)[C@H](C)[C@@H](O[C@@H]2O[C@H](C)C[C@H](N(C)C)[C@H]2O)[C@](C)(O)C[C@@H](C)CN(C)[C@H](C)[C@@H](O)[C@]1(C)O`, the “activation” value was 0.0138% [at 35.5 µM] (inactive). Under `O=C(O)CCS` stands -0.969% (inactive); under `Cc1ccc(NC(=O)N(C)C)cc1NC(=O)N(C)C`, -0.544% (inactive); under `CC(C)(C)S`, -0.101% (inactive). For the molecule `CC(C)(O)c1coc(S(=O)(=O)NC(=O)Nc2c3c(cc4c2CCC4)CCC3)c1`, the “activation” value is -1.14% (inactive). For the molecule `O=C(O)c1cc(Cl)cc(Cl)c1O`, the “activation” value is 0.419% (inactive). `ClC1=C(Cl)C1(Cl)Cl`: the “activation” value was -0.165% (inactive).

For `CC[C@H]1OC(=O)[C@H](C)[C@@H](O[C@H]2C[C@@](C)(OC)[C@@H](O)[C@H](C)O2)[C@H](C)[C@@H](O[C@@H]2O[C@H](C)C[C@H](N(C)C)[C@H]2O)[C@](C)(O)C[C@@H](C)/C(=N\OCOCCOC)[C@H](C)[C@@H](O)[C@]1(C)O`, the “activation” value is -0.159% [at 35.5 µM] (inactive). As for `Cc1c(C2(c3cc(Br)c(O)c(Br)c3C)OS(=O)(=O)c3ccccc32)cc(Br)c(O)c1Br`, the figure is -2.03% (inactive).

In the case of `CCC1CCC(CCC(=O)O)C1` (stereo not given), the “activation” value was -1.2% (inactive). Regarding `Nc1ccc(F)cc1`, the “activation” value was -1.15% (inactive). Under `CCNc1nc(N)nc(Cl)n1` stands -0.434% (inactive); under `COC(OC)OC`, -0.505% (inactive); under `CC1CCCO1` (stereo not given), -0.423% (inactive). Take `Cc1cc(CCCOc2c(C)cc(-c3noc(C(F)(F)F)n3)cc2C)on1`: the “activation” value is 3.99% [at 35.5 µM] (inactive). As for `SCCc1cnccn1`, the figure is 0.0572% (inactive).

Take `CC1=CC[C@@H]2C[C@H]1C2(C)C`: the activation was -1.3% [at 15.8 µM] (inactive). As for `CCCCCCCCCCCCCC(=O)OCC(O)CO` (stereo not given), the “activation” value is -1.37% (inactive).

Consider `COc1ccc(CCN(C)CCCN2CCc3cc(OC)c(OC)cc3CC2=O)cc1OC`, for which the “activation” value was -0.633% [at 35.5 µM] (inactive). As to `CCCCCCCCCCCCCOC(=O)CCSCCC(=O)OCCCCCCCCCCCCC`, the activation was 0.146% [at 15.8 µM] (inactive).

As for `O=c1[nH]c2cc(C(F)(F)F)c(N3CCOCC3)cc2n(CP(=O)(O)O)c1=O`, the “activation” value is -0.0198% [at 35.5 µM] (inactive). In the case of `CC(CCc1ccc(O)cc1)NCCc1ccc(O)c(O)c1` (stereo not given), the “activation” value was -0.656% [at 35.5 µM] (inactive). Turning to `CCCCCCC(CO)CCCC` (stereo not given), the “activation” value was 0.0309% (inactive). Under `CCCCCCCC(=O)OCCCCCC` stands -0.155% (inactive). `COc1cc(OC)c2ccc(=O)oc2c1`: the “activation” value is 1.82% (inactive). As for `c1ccc(CNc2ncnc3c2ncn3C2CCCCO2)cc1` (stereo not given), the “activation” value was 0.248% (inactive). For `Cc1cc(CCC(=O)OCCOCCOCCOC(=O)CCc2cc(C)c(O)c(C(C)(C)C)c2)cc(C(C)(C)C)c1O`, the “activation” value is -0.0035% (inactive). Regarding `CCN(Cc1cccc(S(=O)(=O)O)c1)c1ccc(C(=C2C=CC(=[N+](CC)Cc3cccc(S(=O)(=O)O)c3)C=C2)c2ccc(O)cc2S(=O)(=O)[O-])cc1`, the “activation” value was -1.46% [at 35.5 µM] (inactive).
